Screening results from PubChem.
PLC-gamma1 inh: inhibitors of human phospholipase C gamma1 | inhibition, % at 12.2 µM | actives 0.84% (n = 370,000) | purified PLC-gamma1, fluorogenic substrate, fluorescence | P19174; in the data active = inhibition above about 9.5%
ADAM10 inh: ADAM10 inhibition, QFRET primary screen; O14672; inhibition, % at 7 µM; recombinant ADAM10, EDANS/DABCYL FRET peptide cleavage, 3 h; actives 0.62% (n = 370,000);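 active = inhibition above a per-campaign cutoff equal to the mean of compounds falling between control-based bounds plus 3 SD, cut at about 20% in these data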;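 also: 0% = DMSO wells while the 100% control is not disclosed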
PLCb3 inh: inhibitors of human phospholipase C beta3; Q01970; inhibition, % at 12.2 µM; actives 0.18% (n = 370,000); Purified PLC-beta3, fluorogenic substrate, fluorescence; in the data active = inhibition above about 11%;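 also: 0% = median of compound wells on plate and 100% = full blocker control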
ADAM17 inh: inhibitors of human ADAM17; P78536; recombinant ADAM17, EDANS/DABCYL FRET peptide cleavage; inhibition, % at 6.95 µM; actives 0.83% (n = 370,000);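 active = inhibition above the mean of compounds lying between control limits plus 3 SD, set per campaign, cut at about 8.5% in these data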;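 also: 0% = DMSO-only wells as the low control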
proKLK7 act: activates the human kallikrein-7 zymogen; activation, % at 7 µM; purified proKLK7, EDANS-DABCYL substrate fluorescence; 100% is mature enzyme control, 0% vehicle; AID 652039; actives 0.9% (n = 370,000);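 active = activation above the mean of all tested compounds plus 3 SD, computed per campaign excluding outliers beyond control limits, cut at about 13% in these data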
proKLK7 act conf: proKLK7 activation, confirmation. actives 68% (n = 3,200). purified proKLK7, EDANS-DABCYL substrate fluorescence; scaled: vehicle 0, mature enzyme 100. shares compounds with proKLK7 act. activation, % at 7 µM. AID 686949;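 active = activation, as change over the incubation, above the mean of all tested compounds plus 3 SD, cut at about 13% in these data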
EDANS-DABCYL int: fluorescence interference counter-screen for KLK7 activators; shares compounds with proKLK7 act; EDANS-DABCYL substrate fluorescence interference, no enzyme, 4 h; solvent 0%, active enzyme control 100%; activation, % at 7 µM; actives 80% (n = 3,200); AID 686952;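 active = activation above the all-compound mean plus 3 SD, ignoring values outside control-based bounds, cut at about 4.8% in these data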;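 also: value is the 4 h activation minus the activation read at time zero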
K7 EDANS ctr: EDANS fluorescence interference in dose response, no enzyme | shares compounds with proKLK7 act | EDANS-DABCYL peptide fluorescence interference | EC50, µM | actives 20% (n = 250) | AID 720493;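 active = compounds that raise the fluorescence signal in this interference counterscreen, with EC50 at or below 10 µM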;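 also: intact quenched peptide substrate alone read at 355 nm excitation and 520 nm emission; signal is fluorescence gain from T0 to T4 after four hours at room temperature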
* hit, by the source's call; i = inactive; . = no result shown. Only some compounds are listed: those with a hit (about 2.9% of all), similar ones and a draw of the others.

SMILES	PLC-gamma1 inh	ADAM10 inh	PLCb3 inh	ADAM17 inh	proKLK7 act	proKLK7 act conf	EDANS-DABCYL int	others
O=C(NC1CCCCN(Cc2ccc(Cl)cc2)C1=O)c1cccc(F)c1 (stereo not given)	6	-7	4	-5	0	.	.
C[C@H]1CCCCO[C@@H](CN(C)CC2CC2)[C@@H](C)CN([C@@H](C)CO)C(=O)c2cc(NS(=O)(=O)c3ccccc3)ccc2O1	1	-13	-3	-4	0	.	.
CCOC(=O)c1cccc(NC(=O)CN(C)S(=O)(=O)c2ccc(Cl)s2)c1	-2	5	0	2	0	.	.
CCN(Cc1cccs1)c1ncnc2ccc(-c3ccc4c(c3)OCO4)cc12	-117	-100	-178	-32	.	.	.
CCN1C(=O)c2cccc3c(S(=O)(=O)NCCc4c[nH]c5ccccc45)ccc1c23	-122	-60	-126	-5	15*	37*	55*
COc1ccc(C(=O)N(C)[C@H]2C[C@H]3c4[nH]c5ccccc5c4CCN3C(=O)[C@H]2CO)cc1	-279	i	-330	-230	44*	51*	57*
COc1cc2c(cc1OC)CN(CC(=O)NC(=O)NCc1ccccc1)CC2	-117	-77	-200	-29	15*	3	4.4*
O=[N+]([O-])c1ccccc1/C=C/C=N/n1c(-c2ccccc2)n[nH]c1=S	2	7	-1	-1	0	.	.
O=C(OC12CCCN(C1)/C(=C/c1cccc(Cl)c1)C2)c1ccccc1 (stereo not given)	1	4	-1	2	0	.	.
CCCCNC(=O)c1[nH]c(C2CCNCC2)nc1-c1cccc(C(F)(F)F)c1	-2	-11	2	-4	0	.	.
COc1ccc(-c2cc(C(=O)N(C3CCCCC3)C3CCCCC3)no2)cc1	0	-4	-2	-6	0	.	.
CCOCCCn1c(=NC(C)=O)c(C#N)cc2c(=O)n3ccccc3nc21	i	i	i	i	23*	6	17*
O=C1c2cccc3cccc(c23)C(=O)N1OS(=O)(=O)c1ccccc1	-21	-20	-30	-6	26*	-179	-10
Cc1cccn2c(=O)c3cc(C(=O)NCCN4CCOCC4)n(C)c3nc12	i	i	i	-443	19*	-49	-38
COC(=O)c1cc2c(c3c4cc(OC)ccc4n(S(=O)(=O)c4ccc(F)cc4)c13)C(=O)N(CC(C)C)C2	-37	-10	-32	-2	1	.	.
CN(C)c1ccc(-c2csc(C(C)(O)c3ccccc3)n2)cc1 (stereo not given)	-1	9	0	6	1	.	.
CC[C@H](C)/C=C(C)/C=C/c1cc2c(cn1)C(=O)[C@@](C)(OC(C)=O)C(O)=C2Cl	-97	-231	-121	-61	86*	108*	123*
CC(C)(C)NC(=O)Nc1ccc2nccnc2c1	i	i	i	-493	64*	70*	77*
COC(=O)c1ccc(Oc2ccc(S(=O)(=O)N3CCCCC3)cc2N)cc1	2	10	-8	0	0	.	.
Cc1ccccc1C(=O)N(C)[C@H]1C[C@H]2c3[nH]c4c(-c5ccc6c(c5)OCO6)cccc4c3CCN2C[C@H]1[C@H](C)O	-25	9	-28	2	1	.	.
O=C(NCCc1ccccc1)OCc1cn(Cc2c(F)cccc2F)nn1	-4	-4	-6	-8	0	.	.
COC(=O)C1CCN(C2CN(Cc3ccc(C)cc3)S(=O)(=O)C2)CC1 (stereo not given)	0	-14	0	-1	0	.	.
CN(C)[C@H]1CCN([C@@H]2CS(=O)(=O)N[C@H]2COCc2ccccc2)C1	0	-9	0	-4	0	.	.
CC1CCN(CCCNC(=O)c2coc3nc4ccccc4nc23)CC1	-448	i	i	i	49*	64*	69*
Cc1ccc(CC(=O)NCCCn2ccnc2)cc1	-1	-1	4	2	0	.	.
SMILES	PLC-gamma1 inh	ADAM10 inh	PLCb3 inh	ADAM17 inh	proKLK7 act	proKLK7 act conf	EDANS-DABCYL int	others
CCOC(=O)c1cc2c(=O)n3ccccc3nc2n(CCCOC)c1=NC(C)=O	i	i	i	i	62*	7	7.2*
CCN(C)c1ccc(/C=N\n2nnnc2N)cc1	-304	-381	-423	-91	13*	46*	43*
COc1ccc(NC(=O)c2cccc(S(=O)(=O)N(C)c3ccccc3)c2)cn1	2	4	4	7	1	.	.
Cc1cccc(C)c1-n1nnnc1C1c2ccccc2C(=O)N1CCc1ccc(O)cc1 (stereo not given)	1	-6	1	1	0	.	.
NC(=O)c1ccsc1NC(=O)COC(=O)c1cc(Cl)ccc1O	-18	-43	-30	-21	76*	90*	91*
O=S(=O)(c1ccc(NC(=S)Nc2ccccc2)cc1)N1CCOCC1	1	2	3	-4	0	.	.
COc1cccc(-c2cc(C(F)(F)F)c(C#N)c(=O)[nH]2)c1	-422	i	i	i	17*	40*	51*
CCc1nc2ccc(C(=O)NCCOc3ccc(OC)cc3)cn2c1N(CC)Cc1ccc(OC)c(OC)c1	-5	4	-3	2	0	.	.
CCNC(=S)NNC(=O)c1cc(Br)cs1	-7	-5	-10	-6	13*	6	6.5*
C=CCC12C=C(OC)C(=O)C(C1=O)C1c3ccccc3CC12 (stereo not given)	1	-4	3	-2	0	.	.
COc1ccc(/C=C/C(O)=C2/C(=O)NC3(C)CC2c2ccccc2O3)c(OC)c1OC (stereo not given)	-37	-1	-48	-1	15*	15*	10*	K7 EDANS ctr=>70
COc1ccc2oc(-c3ccccc3)c(C(N)=O)c2c1	-375	i	-486	-173	13*	10	18*
CCN1CCN(c2cc(C)c3cc(NC(=S)N4CCN(c5ccccc5F)CC4)ccc3n2)CC1	-160	-358	-218	-118	14*	1	2
COc1ccc(-n2c(=S)[nH]c3cc(C(=O)NCc4cccnc4)ccc3c2=O)c(OC)c1	-1	1	-1	0	-1	.	.
CCOC(=O)c1cc(-c2ccco2)nc2c1c(C)nn2CCC#N	i	i	i	-257	32*	-48	-66
CC(=O)N1CCN(C2=NC(=O)N(c3ccc(Br)cc3)C(=O)C2)CC1	-3	-7	-5	-2	0	.	.
CC(C)C[C@H](NC(=O)c1[nH]cnc1C(=O)N[C@@H](Cc1ccccc1)C(=O)OCc1ccccc1)C(=O)OCc1ccccc1	7	15	9	3	0	.	.
O=C1Nc2ccc(S(=O)(=O)NCc3ccccn3)c3cccc1c23	i	i	i	i	16*	72*	72*
